From the supplement of paper PMC11417369
± gives the standard deviation of the averaged measurements. Over roughly 25,000 sequences, “ln(normalized median fluorescence intensity)” has its median near 8.9; the highest 2% begin near 10. Many of the other results were omitted from the sample, so the highest values are more common in it than they were.

Each sequence was assayed on PfAP2-LT AP2 domain (GST-tagged) (assay: gcPBM binding intensity (ln(normalized median fluorescence intensity)); higher = stronger DNA binding).
Outline: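 In this array assay, P. falciparum DNA-binding domains with a GST tag, expressed in E. coli, were applied for 1 h to primer-extended double-stranded 36-bp intergenic genomic probes and negative controls on an Agilent 4 × 180k array. Bound protein was visualised with Alexa488 anti-GST antibody at 488 nm. Binding intensity is the highest Masliner-normalised natural-log median intensity across replicate spots of either probe orientation.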
“ATATAATGTGTAGGCCGTATTTACGTTTGGCAATCA [CACACA_negctrl_site1130]” was tested, and the “gcPBM binding intensity (ln)” value was 8.99 ± 0.56.
For “ATAAGGATCAGACACAAACACACATATATATATATA [CACACA_site558]”, the “gcPBM binding intensity (ln)” value was 10.1 ± 0.13.
With “GGTACATACAAACACACACACAAAAAAAAAAAAATA [CACACA_site1577]” the “gcPBM binding intensity (ln)” value was 9.65 ± 0.4.
For “CTATATAATATGAGCACACATAAGATTTGGTGTTAT [CACACA_site744]”, the “gcPBM binding intensity (ln)” value was 8.93 ± 0.34.
For “TTTTTTTTTTTTTTTTGTACACATAATATGAATAAT [XGTACX_site2661]”, the “gcPBM binding intensity (ln)” value was 8.57 ± 0.32.
“TATAAAAATTAATATTGTACGTTTTATGAAAATAAA [XGTACX_site8237]” was tested, and the “gcPBM binding intensity (ln)” value was 8.21 ± 0.47.
“GATATGTACTAATACACACACATATATATATATATA [CACACA_site1022]” was tested, and the “gcPBM binding intensity (ln)” value was 10.2 ± 0.23.
“TATATACATATATGTACACACATTACAGATGTACAT [CACACA_site966]” was tested, and the “gcPBM binding intensity (ln)” value was 9.21 ± 0.38.
For “AAATTATAATATAATACACACATAAAAAAAAAAAAA [CACACA_site7]”, the “gcPBM binding intensity (ln)” value was 8.93 ± 0.47.
“ATGTTCTTTAAAACCACACACCCCCCAACCCCCCTC [CACACA_site2373]” was tested, and the “gcPBM binding intensity (ln)” value was 10.1 ± 0.13.
For “CAAAAGGATAGGCACACACACACACCCATATATATA [CACACA_site2199]”, the “gcPBM binding intensity (ln)” value was 10.2 ± 0.23.
In the case of “TCTCATAGTAGACACACACACACACGCACATATATA [CACACA_site6916]”, the “gcPBM binding intensity (ln)” value is reported as 10.1 ± 0.31.
In the case of “CATAATAGTTATAAAATACACACCAGGCATGATAAA [CACACA_site329]”, the “gcPBM binding intensity (ln)” value is reported as 9 ± 0.4.
In the case of “GTTACATACATATACACACACATATATATATATATA [CACACA_site901]”, the “gcPBM binding intensity (ln)” value is reported as 10.2 ± 0.17.
In the case of “TAAAAAAAAACATGTGCACACGTTTTATCTACATAA [CACACA_site2336]”, the “gcPBM binding intensity (ln)” value is reported as 10.1 ± 0.32.
In the case of “CACCCACTAATAAACACACACATATATATATATATA [CACACA_site389]”, the “gcPBM binding intensity (ln)” value is reported as 10.3 ± 0.18.
In the case of “AGGAATATAAAGTGCACACATAATTTGGGGGCAAAA [CACACA_site258]”, the “gcPBM binding intensity (ln)” value is reported as 9.25 ± 0.44.
For “CATATACATATATGTAGTACGTGTTCTTCTATATGA [XGTACX_site8344]”, the “gcPBM binding intensity (ln)” value was 8.84 ± 0.44.
“GGAATATTTATACATACACACATATATTTATTTATA [CACACA_site6883]” was tested, and the “gcPBM binding intensity (ln)” value was 8.91 ± 0.38.
For “TGCATTATATTAAATTTTTTATTTGTTGATGTTATA [GTGCAC_negctrl_site371]”, the “gcPBM binding intensity (ln)” value was 8.57 ± 0.47.
In the case of “TAATTTAGTATCTTTACATGCGGGCATTATGTCATA [TGCATGCA_site167]”, the “gcPBM binding intensity (ln)” value is reported as 8.74 ± 0.4.
With “CACAAATATACAAATACACACAAATATACAAATACA [CACACA_site2385]” the “gcPBM binding intensity (ln)” value was 9.42 ± 0.44.
“TCATTTCAATACACAAGTACGTATATGGTTATATTG [XGTACX_site6021]” was tested, and the “gcPBM binding intensity (ln)” value was 8.82 ± 0.4.
With “AACTTTTAGAAGAACACACACATATAGATTATGACC [CACACA_site6256]” the “gcPBM binding intensity (ln)” value was 9.24 ± 0.33.
“AAACAAAAAAATTGAAATAAAATGAAGTAAATGAAC [TGCATGCA_negctrl_site129]” was tested, and the “gcPBM binding intensity (ln)” value was 8.9 ± 0.66.
In the case of “CTAATGATCATATATACACACACACTAATAAAAAAA [CACACA_site9329]”, the “gcPBM binding intensity (ln)” value is reported as 9.64 ± 0.14.
For “ATATATTATATTTAAGTGCATTAATTAAAATGCTTA [GTGCAC_site9403]”, the “gcPBM binding intensity (ln)” value was 8.34 ± 0.36.
“CGCATACACGGACACACACACACATATATATATATA [CACACA_site4520]” was tested, and the “gcPBM binding intensity (ln)” value was 10.23 ± 0.071.
“AAACGTGCGTATATGTGTACGCATATATATATATAT [XGTACX_site5252]” was tested, and the “gcPBM binding intensity (ln)” value was 10.2 ± 0.34.
For “GCTATAAATACAGACGCACACATATACATACATATA [CACACA_site3329]”, the “gcPBM binding intensity (ln)” value was 9.42 ± 0.33.
In the case of “ATAATAAATGATAGCACACATATGTACATAAATACA [CACACA_site4634]”, the “gcPBM binding intensity (ln)” value is reported as 9.24 ± 0.31.
“CACTAAAATGGACACACACACACACCGATATATATA [CACACA_site6139]” was tested, and the “gcPBM binding intensity (ln)” value was 10.1 ± 0.23.
With “ATAATATAATAATACACACTCATTATATATATAAAG [CACACA_site3956]” the “gcPBM binding intensity (ln)” value was 8.82 ± 0.43.
In the case of “AAAAAAAAAAAAAACACACACATATATATATATATA [CACACA_site1891]”, the “gcPBM binding intensity (ln)” value is reported as 10.1 ± 0.37.
For “AGGGAATAATATTAATGTACATATATGAACTTGTTT [XGTACX_site6089]”, the “gcPBM binding intensity (ln)” value was 8.93 ± 0.43.
“AGTAGTCTGGAGAAATGTACACAGTATCTGGTAGCT [XGTACX_site4871]” was tested, and the “gcPBM binding intensity (ln)” value was 8.86 ± 0.44.
“AAATAAAATAAAACAACACACACGAATGTATAAATA [CACACA_site885]” was tested, and the “gcPBM binding intensity (ln)” value was 9.45 ± 0.33.
With “ATATAACATAGACACACACACATATAAATATATTAT [CACACA_site7865]” the “gcPBM binding intensity (ln)” value was 9.67 ± 0.14.
For “GTGTATTTATGTTATACACACAAAAATATTTTGTAT [CACACA_site4305]”, the “gcPBM binding intensity (ln)” value was 9.01 ± 0.33.
For “TACCAAAAGAAACACACACACAAAATATATAAATAT [CACACA_site1869]”, the “gcPBM binding intensity (ln)” value was 9.88 ± 0.28.
“TAAAAGTTTTTATACATACACACCTATAAATTAAGT [CACACA_site2446]” was tested, and the “gcPBM binding intensity (ln)” value was 8.72 ± 0.36.
For “CAATCAACAAAACATACACACACATATATATATATA [CACACA_site8979]”, the “gcPBM binding intensity (ln)” value was 10 ± 0.33.
For “ACTTTTTTTTTGTGTGTGCACTCGATTATATACATA [GTGCAC_site9846]”, the “gcPBM binding intensity (ln)” value was 9.57 ± 0.46.
In the case of “TTAAAAAAATATAATACACACCAAAAATATGCACAT [CACACA_site5209]”, the “gcPBM binding intensity (ln)” value is reported as 9.03 ± 0.38.
